The text below walks through data of PubChem BioAssay (NCATS).

Results filed as inconclusive are left out. Some compounds were tested as several samples or in several runs, with calls that do not always agree. Calls of active or inactive are those of the source. Calls come from the whole dose curve; as a rule, active = well fitted inhibition curve with a large enough effect; inconclusive = small, poorly fitted or top-dose-only effect; inactive = flat fitted curve, though single readings scatter.
Potency is the fitted concentration of half-maximal effect.

This assay in a line: qHTS for Inhibitors of Plasmodium falciparum (HB3) proliferation (AID 504318).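 For activity change, negative = inhibition: 0% = DMSO vehicle and -100% = artemisinin control.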 Note: nearly all actives have a fitted effect of over 60% in size. Conditions: P. falciparum HB3 in erythrocytes, SYBR Green DNA, 72 h; series mostly up to 7.21 µM; activity change, negative = inhibition: at the top concentration. From the text:
Plasmodium falciparum is a virulent malarial parasite that kills 1-2 million people worldwide each year. Malaria not only inflicts tremendous suffering and morbidity on the human population, but has dramatically influenced the course of civilization with profound sociological and economic implications (Shah, S. 2010). Transmitted by mosquitoes, the sporozoite form of the parasite enters the blood stream to infect hepatocytes, where they become merozoites that infect red blood cells (erythrocytes). Within erythrocytes, merozoites begin a […] cycle of growth and division, after which the parasite is released to infect new red blood cells. Gametocytes, which form within erythrocytes as well, circulate in the bloodstream and are ingested by the mosquito, thereby completing the life cycle (see CDC website). To profile malarial lines for differential chemical responses and to identify inhibitors of malarial growth, an assay that measures P. falciparum growth and replication within erythrocytes was employed. This assay uses a DNA binding fluorescent dye (SYBR Green) to detect parasite DNA following cell lysis. Because mature erythrocytes lack DNA, only Plasmodium-derived DNA is detected. The P. falciparum line cp250, derived from a malarial isolate from Cambodia, (Mu, J., et al. 2010) was added to the panel of lines, Dd2, HB3, 7G8 and GB4 in this study. Laboratory of Assay Development and Screening Technology [ADST] and NIH Chemical Genomics Center [NCGC] Boston University, Chemistry Department, Center for Chemical Methodology and Library Development [CMLD-BU] NIH National Institute of Allergy and Infectious Diseases [NIAID]
ADST Assay Protocol Summary: The 1536-well SYBR Green viability assay was based on the method of Bennett et al (2004) and described previously in 1536-well format (Yuan J., et al. 2009). For screening 3 ul culture medium was dispensed into 1536 well black clear bottom plates (Aurora Biotechnologies) using a Multidrop Combi (Thermo Fisher Scientific Inc.), 23 nL compounds in DMSO were added by a pin transfer (Cleveland, P.H. and Koutz, P.J, 2005) using a pin tool-based delivery system (Kalypsys), and 5 ul of erythrocytes infected with P. falciparum one of five lines (cp250, Dd2, HB3, 7G8 or GB4, 0.3% parasitemia, 2.5% hematocrit final concentration) were added. The plates were incubated at 37C in a humidified incubator in 5% CO2 for 72 h, and 2 ul lysis buffer (20 mM Tris HCl, 10 mM EDTA, 0.16% saponin, 1.6% triton X, 10X SYBR Green I (supplied as 10,000X final concentration by Invitrogen) was added to each well. The plates were mixed for 25 sec with gentle shaking and incubated overnight at room temperature in the dark. The following morning, fluorescence intensity at 485(14) nm excitation and 535(25) nm emission wavelengths was measured on an EnVision (Perkin Elmer) plate reader. Plate reads were normalized relative to the control inhibitor (0.29 uM artemisinin) and vehicle (DMSO) wells present on each plate and then corrected by an algorithm using vehicle-only control plates at the beginning and end of the compound plate stack. References Shah, S. (2010). The Fever: how malaria has ruled humankind for 500,000 years. New York, Sarah Crichton Books. CDC web site, http://www.cdc.gov/malaria/about/biology/index.html Mu, J., Myers, R.A., Jiang, H., Liu, S., Ricklefs, S., Waisberg, M., Chotivanich, K., Wilairatana, P., Krudsood, S., White, N.J., et Plasmodium falciparum genome-wide scans for positive selection, recombination hot spots and resistance to antimalarial drugs Nature Genetics 2010, 42, pp 268-271 Bennett TN, Paguio, M., Gligorijevic, B., Seudieu, C., Kosar, A. D., Davidson, E., and Roepe, P. D. Novel, rapid, and inexpensive cell-based quantification of antimalarial drug efficacy Antimicrobial Agents Chemother. 2004, 48(5): pp 1807-10 Yuan J, Johnson RL, Huang RL, Wichterman J, Jiang HY, Hayton K, Fidock DA, Wellems TE, Inglese J, Austin CP, Su XZ. […]
(In general: qHTS replaces the single test concentration by a dilution series.)
As for `C=C(C(C)=O)C(O)c1ccc(C(F)(F)F)cc1` (stereo not given), the “activity change, negative = inhibition” value was 1.03% (inactive). In the case of `CC(CCN1CCCCc2nc(C)c(C)cc21)=NOC[C@@H](O)[C@H]1O[C@@H]2OC(C)(C)O[C@H]2[C@@H]1O`, the “activity change, negative = inhibition” value was -3.55% (inactive).

As for `COCCN1C(=O)C2=C(C1=O)C1N(C)c3ccccc3[C@@]13C[C@@H](CO)N(C(C)=O)C3=N2` (stereo not given in full), the “activity change, negative = inhibition” value is -13.1% (inactive). As to `CC(C)[C@@H](OCc1ccccc1)[C@H](C)C=NO[C@H](C)c1cn([C@H](CO)Cc2ccccc2)nn1`, the “activity change, negative = inhibition” value is -0.947% (inactive).

Regarding `CC(C)=CCN1C(=O)[C@]2(OCCC=C[C@H]2C)c2c(Br)cccc21`, the “activity change, negative = inhibition” value is -9.5% (inactive).

In the case of `C[C@H]1Cc2c(COc3ccccc3)nc3c(c2CO1)CN(C(=O)C1CCCCC1)CC3`, the “activity change, negative = inhibition” value is -11.8% (inactive). Still for that read-out and setting: the result for `CCOC(=O)C1=C(CCl)NC(=O)N(C(C)=O)C1c1ccccc1` (stereo not given) reads 9.97% (inactive); that for `COC(=O)C1=C2C=C(C)CC(C)N2C(=O)NC1c1ccccc1` (stereo not given), -3.17% (inactive); that for `CC12C=C(C=CCCc3ccco3)C(C)(C1)C(CCc1ccco1)CC2=O` (stereo not given), 5.07% (inactive). `COCCN1C(=S)NC(c2cccc(F)c2)C(C(=O)OC)=C1C` (stereo not given): the “activity change, negative = inhibition” value is -6.5% (inactive).

`CC(=O)O[C@@H]1C(CO[Si](C)(C)C(C)(C)C)=C(Br)C(=O)[C@@H]2O[C@]12C`: the “activity change, negative = inhibition” value is -10.6% (inactive).

Turning to `CC1=CC[C@@H](COc2ccccc2)O[C@@]2(C1)C(=O)N(Cc1ccccc1C(F)(F)F)c1cccc(Br)c12`, the Potency is 1.69 µM (active). Same read-out and setting: in the case of `COC(=O)C1=C(C)[C@H](O)[C@@H](C)[C@](C)(c2cc(OC)c(C)c(OC)c2COc2ccccc2)O1` it was 1.9 µM (active) and inactive; in that of `COC(=O)C(C(=O)OC)C1c2ccccc2C=C(C2CC2)N1C(=O)OC` (stereo not given), “inactive”. Turning to `COC(=O)N[C@H](C(C(=O)OC)=C(C)NCc1ccccc1)c1ccc(Cl)cc1`, the “activity change, negative = inhibition” value is 0.661% (inactive). The same measure, in the same setting: in the case of `C=CC[C@@H]1C=C(C(=O)OC)N(C(=O)C(F)(F)F)[C@@H](c2ccccc2Br)[C@@H]1C` it was -11.2% (inactive); in that of `COc1ccc2c(c1)C(=O)[C@H](OC(=O)Nc1cc(OC)c(OC)c(OC)c1)[C@@H](c1ccc(OC)c(Br)c1)O2`, -9.36% (inactive); in that of `COC(=O)NC(c1ccc2c(c1)OCO2)C(C(=O)OC)C(=O)OC` (stereo not given), 4.73% (inactive). Turning to `C=CCN1C(=O)[C@@]2(CC(C)=CC[C@@H](C)O2)c2c(Br)cccc21`, the “activity change, negative = inhibition” value was -1.86% (inactive). As for `Cc1ccccc1Nc1oc(-c2ccccc2)nc1-c1ccccc1`, the Potency was 1.69 µM (active). `CCN1C(=O)NC(c2ccccc2)C(C(=O)OC)=C1C` (stereo not given): the “activity change, negative = inhibition” value is 9.69% (inactive). On the same count and under the same terms, the result for `COC(=O)CC1=CO[C@@H](O)[C@@H]2C(CO)=CC[C@@H]12` reads -5.72% (inactive). The same measure, in the same setting: in the case of `COC(=O)[C@@H]1CC[C@H](C)[C@@H](c2ccc(C)cc2)N1C(=O)c1ccc(C=NO[C@H](C)c2cn([C@@H]3COC[C@@H]3O)nn2)cc1` it was 5.17% (inactive).

Regarding `COC(=O)CCCC1=CC2=CC(=O)C(C)(OC(=O)c3cccs3)C(=O)C2=CN1C1CCCC1` (stereo not given), the Potency entry was “inactive”.

As for `COC(=O)C1=C(C(=O)OC)[C@@H]2N(C)c3ccccc3[C@@]23CCC(=O)N(Cc2ccco2)C3=N1`, the “activity change, negative = inhibition” value was -10.5% (inactive).

In the case of `CCCCOC(OCCCC)C(O)CSc1ccc2ccccc2c1` (stereo not given), the “activity change, negative = inhibition” value was -6.74% (inactive). The same measure, in the same setting: the result for `C=CC[C@@H]1C=C[C@@H](Oc2ccc(OC)cc2)[C@H](COC(=O)c2ccc(Br)cc2)O1` reads 3.62% (inactive). With `COC(=O)C1=C(C(=O)OC)[C@@H]2N(Cc3ccccc3)c3ccccc3[C@@]23C[C@@H](C(=O)OC)N(C(=O)c2cc(C)oc2C)C3=N1`, the Potency entry was “inactive”. As for `CC(Nc1oc(-c2ccccc2)nc1-c1ccccc1)c1ccccc1` (stereo not given), the “activity change, negative = inhibition” value is -13.3% (inactive). On the same count and under the same terms, the result for `CCCCc1cc2c(cn1)=C(OC(=O)c1ccco1)C(C)(OC(=O)CC)C(=O)C=2` (stereo not given) reads -10.6% (inactive); that for `CCN1C(=NCc2ccc(OC)cc2)NC(c2cccc(F)c2)C(C(=O)OC)=C1C` (stereo not given), 7.22% (inactive); that for `CCN1C(=NCC(C)C)N[C@H](c2ccccc2)[C@H](C(=O)OC)[C@H]1C`, -1.77% (inactive). On the same count and under the same terms, in the case of `COC[C@@H](OC(C)=O)[C@H]1OCc2ccccc2[C@H]1C=Cc1ccccc1` it was -10.7% (inactive); in that of `CCCCc1cc2c(cn1)C(=O)C(C)(OC(C)=O)C(=O)C2` (stereo not given), -9.76% (inactive). The same measure, in the same setting: the result for `COCC=CC1=CC2=CC(=O)C(C)(OC(=O)c3cnc4ccccc4n3)C(=O)C2=CN1CC(C)C` (stereo not given) reads -7.45% (inactive). For `OC[C@H]1O[C@H](C#Cc2ccccc2)C=C[C@@H]1O`, the “activity change, negative = inhibition” value is 4.25% (inactive).

With `O=C(NN=C1C[C@@H](O)[C@H](O)[C@H]2[C@@H]3C(=O)N(C[C@@H]4CCCO4)C(=O)[C@@H]3CC[C@H]12)OCc1ccccc1`, the “activity change, negative = inhibition” value was -9.29% (inactive). On the same count and under the same terms, the result for `C=CC1(O)C(OC)=CC2C(=O)C1C(c1ccccc1)C2C` (stereo not given) reads -2.57% (inactive).

`CCN1C(=NCCOC)N[C@@H](c2ccccc2)[C@H](C(=O)OC)[C@H]1C`: the “activity change, negative = inhibition” value is -14.2% (inactive). The same measure, in the same setting: the result for `COc1ccc2c(c1)O[C@H](c1ccc3c(c1)OCO3)[C@@H](OC(=O)N[C@H]1CCCc3ccccc31)C2=O` reads 2.84% (inactive).
